Experimental data published in PubChem BioAssay (NCATS).
Inconclusive results are not listed. Activity calls are given as the source filed them. Unless noted, calls come from the whole dose curve; as a rule, active = well fitted curve in the direction sought with a large enough effect; inconclusive = small, poorly fitted or top-dose-only effect, or another doubt; inactive = no such curve, though single readings can be large; an effect the other way counts as inactive or inconclusive.

Experiments:
[1] = HEK293 24hr Apoptosis Induction qHTS against the NCATS CANVASS Library (AID 1347359)
Procedure, shortened: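 HEK293 cells (500/well, DMEM + 10% FBS) were exposed to compounds in an 11-point series for 24 hours at 37 degrees C, then caspase-3/7 activity was read by Caspase-Glo DEVD luciferase luminescence after 15 min.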

[2] = HPAF-II 18hr Apoptosis Induction qHTS against the NCATS CANVASS Library (AID 1347360)
Procedure, shortened: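 Luminescent DEVD-substrate signal, proportional to caspase activity, is measured in HPAF-II cells after 18-hour treatment across a concentration series; doxorubicin serves as control.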

[3] = HEK293 12hr Apoptosis Induction qHTS against the NCATS CANVASS Library (AID 1347361)
Procedure, shortened: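 Luminescent caspase-3/7 signal, proportional to enzyme activity, was recorded from HEK293 cultures in DMEM + 10% FBS treated for 12 hours with titrated natural products (11 points). Doxorubicin (0.1nM - 4uM) served as control.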

[4] = test system: NAD(P)H diaphorase (Clostridium kluyveri); assay: Diaphorse counterscreen qHTS: Assay Interference Panel against the NCATS CANVASS Library (AID 1347362)
Procedure, shortened: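 Clostridium kluyveri diaphorase in PBS with 0.01% Tween-20 was preincubated 15 min at room temperature in the dark with compounds (11-point series). Resorufin fluorescence (ex 525/20, em 598/25) was read 5 min after adding resazurin/NADH.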

[5] = target: Luciferin 4-monooxygenase (Photinus pyralis) (UniProt P08659); assay: Firefly luciferase counterscreen qHTS: Assay Interference Panel against the NCATS CANVASS Library (AID 1347363)
Procedure, shortened: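 Purified P. pyralis luciferase was added to compounds (11-point series) preincubated 15 min at room temperature with substrate containing 0.013 mM D-luciferin and 0.013 mM ATP; luminescence was read after 5 min.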

[6] = KB-8-5-11 Cancer Cell Toxicity qHTS against the NCATS CANVASS Library (AID 1347364)
Procedure, shortened: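 Natural products were titrated in 11 points onto KB-8-5-11 cells, 500 per well, and cytotoxicity was scored from CellTiter-Glo luminescence after 72 hr culture.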

[7] = qHTS for ATAD5 Agonist screened against the NCATS CANVASS Library (AID 1347367)
Procedure, shortened: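 Genotoxicity was scored as increased ATAD5-luciferase luminescence in HEK293T after 16hr of exposure, with cell viability measured by fluorescence beforehand in the same well.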

[8] = MCF7 Cancer Cell Toxicity qHTS against the NCATS CANVASS Library (AID 1347369)
Procedure, shortened: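 This 72 hr qHTS scored MCF7 viability by CellTiterGlo luminescence, with 500 cells/well; bortezomib titration ran as control.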

[9] = qHTS for ATAD5 Antagonist screened against the NCATS CANVASS Library (AID 1347370)
Procedure, shortened: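 HEK293T cells with a stably integrated ATAD5-controlled luciferase reporter were exposed to compounds (11-pt) alongside 10 uM 5-fluorouridine as ATAD5 stabilizer for 16hr at 37C. Viability was read by CellTiter-Fluor fluorescence, then ATAD5 by luminescence.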

[10] = J3T Cancer Cell Toxicity qHTS against the NCATS CANVASS Library (AID 1347371)
Procedure, shortened: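 Viability of the J3T glioma line from dog is scored by ATP luminescence after a 72 hr incubation with natural products.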

[11] = target: Nuclear receptor subfamily 1 group I member 3 (Homo sapiens) (UniProt Q14994); assay: qHTS for Constitutive Androstane Receptor (CAR) Antagonist screened against the NCATS CANVASS Library (AID 1347372)
Procedure, shortened: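 HepG2 cells stably carrying hCAR and a CYP2B6-2.2kb luciferase reporter were exposed to compounds plus 50 nM CITCO for 24hr at 37C. CAR activity was read by ONE-Glo luminescence, with viability measured first by CellTiter-Fluor.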

[12] = target: Nuclear receptor subfamily 1 group I member 3 (Homo sapiens) (UniProt Q14994); assay: qHTS for Constitutive Androstane Receptor (CAR) Agonist screened against the NCATS CANVASS Library (AID 1347373)
Procedure, shortened: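 CAR agonism is scored as CYP2B6-promoter luciferase induction in a double-stable transfected HepG2 line, where 1.5uM PK11195 is included in each well. Compounds were tested over a 24hr exposure.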

[13] = qHTS for Hypoxia signaling pathway (HIF-1) antagonists against the NCATS CANVASS Library (AID 1347374)
Procedure, shortened: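 HRE-bla ME-180 cells (2,000/well, 0.5% dialyzed FBS) were pre-incubated 5 h, then given an 11-point compound series plus CoCl2 (60 uM solution as added) for 17 h at 37C. CCF4 β-lactamase read (ex 405, em 460/530 nm) after 2 h at RT.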

[14] = qHTS for Hypoxia signaling pathway (HIF-1) agonists against the NCATS CANVASS Library (AID 1347375)
Procedure, shortened: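 Inducers of HIF-1 signaling were detected in ME-180 cells bearing an HRE-driven beta-lactamase reporter after 17 h compound exposure. Activity came from CCF4-AM FRET emission ratio (460/530 nm) in qHTS format.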

[15] = 10-beta competent E. coli microbial cell viability qHTS against the NCATS CANVASS Library (AID 1347376)
Procedure, shortened: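 Cytotoxicity toward competent E. coli is scored from cellular ATP content via BacTiter-Glo luminescence following overnight compound exposure at 37C, 5% CO2.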

[16] = qHTS for H2AX Agonists against the NCATS CANVASS Library (AID 1347378)
Procedure, shortened: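 Signal is the 665/620 nm emission ratio from europium cryptate and d2 antibody pair, rising with S139-phosphorylated H2AX. CHO-K1 cells saw test agents for 3 hr at 37C; detection ran 24 hr at room temperature.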

[17] = Inflammasome Signaling qHTS Counterscreen: IL-1-beta AlphaLISA counterscreen against the NCATS CANVASS Library (AID 1347381)
Procedure, shortened: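 To flag interference with the AlphaLISA read-out, a known amount of purified IL-1-beta (4 pg) replaced cell supernatant. Detection used anti-IL-1-beta acceptor beads, biotinylated antibody and streptavidin donor beads at room temperature.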

[18] = Cytotoxicity qHTS for assessment of Hepg2 cells membrane integrity screened against the NCATS CANVASS Library (AID 1347387)
Procedure, shortened: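 Fluorescence proportional to lysed-cell number, from LDH leaking out of HepG2 cells exposed 5 hr at 37C to 0.59 nM - 46 uM compound (11-point qHTS), is measured after 10 min with CytoTox-ONE.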

[19] = qHTS for activators of dead-cell proteases activity screened against the NCATS CANVASS Library (AID 1347392)
Procedure, shortened: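 HepG2 cells (2000/well) attached 18 h at 37C, then exposed 5 h to compounds (11-point qHTS). Dead-cell protease activity read as luminescence from cell-impermeant AAF-aminoluciferin substrate after 15 min at room temperature.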

[20] = qHTS for inhibitors of ER calcium dysfunction: SERCaMP assay screened against the NCATS CANVASS Library (AID 1347393)
Procedure, shortened: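 qHTS in SH-SY5Y reporter cells: 16 h compound pretreatment, 4 h thapsigargin, then secreted Gaussia luciferase measured by luminescence.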

[21] = Vero-766 cells viability qHTS against the NCATS CANVASS Library: Counterscreen for Zika virus inhibition assay (AID 1347394)
Procedure, shortened: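 Counterscreen for toxicity: Vero 766 cells exposed 72 h to an 11-point compound series, viability by CellTiter-Glo.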

[22] = qHTS for inhibitors of Wild type Zika virus screened against the NCATS CANVASS Library (AID 1347396)
Procedure, shortened: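 Luminescent CellTiter Glo read-out of virus-induced cytotoxicity, 72 h post-infection, in Vero 766 cells. Compounds were tested at 11 concentrations; uninfected, vehicle-treated wells defined 100% inhibition.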

[23] = Redox Reaction Profiling qHTS: Assay Interference Panel against the NCATS CANVASS Library (AID 1347401)
Procedure, shortened: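 Resazurin (5 uM) conversion to resorufin measured with 200 uM DTT in 50 mM HEPES pH 7.3, 50 mM NaCl. Compounds tested in 11-point qHTS series. Fluorescence (ex 525/em 598 nm) read before and after 15 min dark incubation.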

[24] = qHTS for inhibitors of Rabies Virus screened against the NCATS CANVASS Library (AID 1347402; calls by dose curve)
[25] = Primary qHTS for small molecule stabilizers of the endoplasmic reticulum resident proteome: Secreted ER Calcium Modulated Protein (SERCaMP) assay (AID 1508630)
Procedure, shortened: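 GLuc-SERCaMP-expressing SH-SY5Y cells, pretreated 16 h with compound, are challenged with thapsigargin to empty ER calcium stores; after 4 h, coelenterazine is added directly to the medium and luminescence is imaged.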

Nuclear receptor subfamily 1 group I member 3 (Homo sapiens), sequence (Q14994 whole entry, looked up): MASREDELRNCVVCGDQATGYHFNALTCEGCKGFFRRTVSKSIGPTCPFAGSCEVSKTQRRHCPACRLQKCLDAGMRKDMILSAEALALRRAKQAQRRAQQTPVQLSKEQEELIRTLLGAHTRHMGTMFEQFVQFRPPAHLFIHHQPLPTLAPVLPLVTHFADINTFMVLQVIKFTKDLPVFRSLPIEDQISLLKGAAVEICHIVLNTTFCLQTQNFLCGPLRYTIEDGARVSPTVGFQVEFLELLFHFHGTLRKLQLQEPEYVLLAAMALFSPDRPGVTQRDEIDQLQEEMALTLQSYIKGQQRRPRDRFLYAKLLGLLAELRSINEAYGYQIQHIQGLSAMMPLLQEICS
Luciferin 4-monooxygenase (Photinus pyralis), sequence (P08659 whole entry, looked up): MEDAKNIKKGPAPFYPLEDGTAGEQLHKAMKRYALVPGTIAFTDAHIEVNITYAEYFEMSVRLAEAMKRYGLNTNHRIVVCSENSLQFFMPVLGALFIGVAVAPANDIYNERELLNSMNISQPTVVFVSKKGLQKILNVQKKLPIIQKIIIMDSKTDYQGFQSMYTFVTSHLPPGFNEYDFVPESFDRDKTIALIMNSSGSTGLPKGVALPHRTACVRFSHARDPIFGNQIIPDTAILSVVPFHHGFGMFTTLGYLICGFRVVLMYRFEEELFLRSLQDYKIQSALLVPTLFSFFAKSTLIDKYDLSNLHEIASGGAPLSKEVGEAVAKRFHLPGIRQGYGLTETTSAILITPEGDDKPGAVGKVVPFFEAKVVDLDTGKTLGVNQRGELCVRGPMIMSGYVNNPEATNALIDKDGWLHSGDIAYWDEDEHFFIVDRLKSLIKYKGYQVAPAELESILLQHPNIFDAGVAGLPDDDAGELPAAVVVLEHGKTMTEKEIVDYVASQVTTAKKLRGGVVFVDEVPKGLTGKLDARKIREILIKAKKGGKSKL

## COc1ccc2c3c([nH]c2c1)C(C)=NCC3
[1]
  Potency: inactive
[2]
  outcome: inactive
[3]
  Potency: inactive
[4]
  outcome: inactive
[5]
  outcome: inactive
[6]
  Potency: inactive
[7]
  Potency: inactive
[8]
  Potency: inactive
[9]
  Potency: 16.6 µM (active)
[10]
  Potency: inactive
[11]
  Potency: inactive
[12]
  outcome: inactive
[13]
  Potency: inactive
[14]
  Potency: 13.3 µM (active)
[15]
  outcome: inactive
[16]
  Potency: inactive
[17]
  outcome: inactive
[18]
  outcome: inactive
[19]
  Potency: inactive
[20]
  Potency: 27.2 µM (active)
[21]
  Potency: inactive
[22]
  Potency: inactive
[23]
  Potency: inactive
[24]
  outcome: inactive
[25]
  Potency: inactive
